VDR inhibitor – Inhibitors of the vitamin D receptor (VDR): qHTS | hit rate 0.93% among 400,000 | Potency, µM, without a hit: max response, negative = inhibition, most hits filed as inhibitors | VDR-SRC2-3 peptide fluorescence polarization, 2 h; further: on the % scale 0 is the no-effect control and ±100 the full control effect
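Fluorescence polarization assay measuring small-molecule disruption of VDR binding to the coregulator peptide SRC2-3. Compounds were pin-transferred (23 nl) into the reagent mix and incubated 2 h at room temperature before reading.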
PLK1 PBD inh – qHTS for Inhibitors of PLK1-PDB (polo-like kinase 1 - polo-box domain): Primary Screen; Serine/threonine-protein kinase PLK1 (Homo sapiens), P53350; Plk1 PBD binding of FITC phosphopeptide, fluorescence polarization; hit rate 2.8% among 360,000; Potency, µM, without a hit: max response, negative = inhibition, actives largely listed as inhibitors; further: series mostly up to about 57 µM; on the % scale 0 is the no-effect control and ±100 the full control effect; nearly all actives have a fitted effect of over 65% in size
Pin1 inh – qHTS Assay to Find Inhibitors of Pin1; Potency, µM (highest dose often 115 µM), for inactives: at the highest dose activity, negative = inhibition, most hits filed as inhibitors; hit rate 0.009% among 390,000; Peptidyl-prolyl cis-trans isomerase NIMA-interacting 1 (Homo sapiens), Q13526; Pin1 FP peptide displacement, HiFluor488, 10 min; active means well fitted inhibition curve with a large enough effect in the polarisation, with a control signal flat, not every such curve was filed as active; inconclusive means small, poorly fitted or top-dose-only effect, or effect the other way, or a change in a side signal; inactive means no such curve, though single readings can be large or run the other way; the % refers to the polarisation; further: on the % scale 0 is the no-effect control and ±100 the full control effect
Target sequence (Q13526 whole entry, looked up): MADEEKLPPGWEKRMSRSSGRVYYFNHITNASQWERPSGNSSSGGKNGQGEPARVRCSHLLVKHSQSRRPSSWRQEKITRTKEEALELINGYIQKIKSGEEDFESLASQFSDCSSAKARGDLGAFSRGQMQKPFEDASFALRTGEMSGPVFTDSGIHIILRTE
TDP1 inh – qHTS Assay for Inhibitors of Tyrosyl-DNA Phosphodiesterase (TDP1). Tyrosyl-DNA phosphodiesterase 1 (Homo sapiens), Q9NUW8. recombinant TDP1, AlphaScreen DNA substrate cleavage. Potency, µM (highest dose often 130 µM), without a hit: at the highest dose activity change, negative = inhibition, hits mostly inhibitors. hit rate 0.28% among 350,000; further: on the % scale 0 is the no-effect control and ±100 the full control effect; nearly all actives have a fitted effect of over 40% in size
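Compounds were preincubated with Tdp1 (1 nM final) for 15 min at room temperature before substrate (15 nM final) started a 5 min reaction; beads (10 ug/ml final) were then added for 10 min before AlphaScreen detection.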
Tb PFK inh – qHTS Assay to Find Inhibitors of T. brucei phosphofructokinase | Potency, µM (doses to about 57.5 µM), for inactives: top-dose activity, negative = inhibition, most hits filed as inhibitors | T. brucei PFK, ADP-Glo luminescence | AID 485367, 2010 | hit rate 0.17% among 330,000 | ATP-dependent 6-phosphofructokinase (Trypanosoma brucei brucei), O15648;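 further: 0% = uninhibited 1x PFK enzyme wells and -100% = no-enzyme wells; nearly all actives have a fitted effect of over 60% in size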
Target sequence (O15648 whole entry, looked up): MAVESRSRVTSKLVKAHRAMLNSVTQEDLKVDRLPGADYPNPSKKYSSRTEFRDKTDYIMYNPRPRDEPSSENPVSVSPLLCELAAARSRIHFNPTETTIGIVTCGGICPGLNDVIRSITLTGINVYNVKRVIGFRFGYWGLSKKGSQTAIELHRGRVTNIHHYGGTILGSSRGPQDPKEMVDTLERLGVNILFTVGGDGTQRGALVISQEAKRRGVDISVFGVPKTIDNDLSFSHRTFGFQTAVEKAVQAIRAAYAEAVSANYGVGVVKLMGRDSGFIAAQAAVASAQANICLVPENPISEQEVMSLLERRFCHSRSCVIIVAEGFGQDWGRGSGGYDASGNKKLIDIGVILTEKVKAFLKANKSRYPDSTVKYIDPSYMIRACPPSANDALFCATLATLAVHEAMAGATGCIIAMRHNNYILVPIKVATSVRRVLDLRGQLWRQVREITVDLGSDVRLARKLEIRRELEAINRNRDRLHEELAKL
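ADP-Glo luminescence quantified ADP after 45 min at room temperature, with 1.25 nM T. brucei PFK, 0.1 mM ATP and 0.5 mM fructose-6-phosphate in pH 8.0 TEA buffer. qHTS titrations up to 57 µM; curves classified by quality.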
ASM inhibitor – Inhibitors of Secretory Acid Sphingomyelinase (S-ASM): qHTS. Potency, µM (doses to about 57.5 µM), for the others: top-dose activity change, negative = inhibition, hits mostly inhibitors. placental ASM, HMU-PC fluorogenic substrate, 60 min. AID 504937, 2011. hit rate 0.006% among 340,000. Sphingomyelin phosphodiesterase (Homo sapiens), P17405
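Fluorescence read-out (Ex 386 nm, Em 447 nm) after stopping the reaction at pH 10. Enzyme: ASM from human placenta; substrate HMU-PC0, 9 uM final; 60 min, 37 °C. Compound preincubation 10 min, ambient temperature.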
Numbers without * were called inactive; i = inactive; ? = inconclusive; nt = no result given; [ ] = dose if it differs, or a comment. Shown are actives, neighbours in structure and some others; about 3.1% of the full set was active somewhere. Unless noted, the call rests on the fitted dose curve; in most records, active means well fitted curve in the direction sought with a large enough effect; inconclusive means small, poorly fitted or top-dose-only effect, or another doubt; inactive means no such curve, though single readings can be large; an effect the other way counts as inactive or inconclusive. Potency means the concentration at half of the fitted maximal effect.

SMILES	VDR inhibitor	PLK1 PBD inh	Pin1 inh	TDP1 inh	Tb PFK inh	ASM inhibitor
O=C(Nc1nnc(CSCc2ccc(F)cc2)s1)c1cccc([N+](=O)[O-])c1	-0.9%	-14.7%	-1.8%	5.5%	-1.0%	-15.5%
CC(=O)Nc1ccc(Sc2ncnc3scc(-c4ccccc4)c23)cc1	-18.0%	6.7µM*	18.2%	5.3%	-1.8%	-13.8%
C[C@H]1CN([C@@H](C)CO)C(=O)CCCn2nncc2CO[C@@H]1CN(C)C(=O)Nc1ccc2c(c1)OCO2	nt	5.32µM*	nt	nt	nt	nt
NNc1ccc([N+](=O)[O-])c2[nH][nH]c(=O)c12	nt	23.8µM*	nt	nt	nt	nt
O=C(CN1C(=O)c2ccccc2Sc2ncccc21)Nc1cccc(C(F)(F)F)c1	-0.5%	nt	2.7%	2.6%	nt	nt
CC(C)NC(=O)C1(c2ccccc2)CC1(Cl)Cl (stereo unspecified)	-28.3%	13.4µM*	-1.1%	2.3%	0.0%	4.4%
CN(Cc1ccco1)c1ncnc2ccc(-c3ccccc3C(F)(F)F)cc12	31.6µM*	nt	nt	nt	nt	nt
Cn1c(=O)c(=O)n(C)c2cc(N3CCOCC3)c(NS(=O)(=O)c3ccc([N+](=O)[O-])cc3)cc21	-7.2%	18.9µM*	3.1%	8.2%	-19.6%	-1.2%
COc1ccccc1NC(=S)NCC1CCCCC1	?	5.97µM*	7.1%	7.1%	-0.5%	1.0%
COc1ccc(S(=O)(=O)NCCc2sc(-c3cccnc3)nc2C)cc1	11.5%	nt	-0.9%	-1.1%	nt	nt
O=S1(=O)N=C(Oc2ccccc2F)c2ccccc21	nt	nt	-0.4%	2.8%	nt	nt
CCOC(=O)c1c(C)[nH]c(C(=O)CSc2nnc(-c3cccs3)n2Cc2ccccc2)c1C	-1.9%	1.5%	38.0%	3.0%	1.1%	-1.3%
CCN(CC)S(=O)(=O)c1ccc2c(c1)c(=O)c(C(=O)NCc1ccccc1Cl)cn2C	-16.8%	nt	-1.3%	-4.7%	nt	nt
COc1ccc(CN2C(=O)c3cccnc3C2=O)cc1S(=O)(=O)N(C)c1cccc(C)c1	-6.3%	23.8µM*	-8.3%	2.1%	-1.1%	-0.6%
COc1ccc2ncc3c(-c4ccc(C)c(C)c4)nn(CC(=O)Nc4ccccc4)c3c2c1	0.7%	nt	2.4%	4.5%	nt	nt
CC(=O)c1cccc(S(=O)(=O)NC2CC2)c1	-4.2%	26.7µM*	3.4%	-5.7%	0.6%	0.9%
O=c1c2oc3ccccc3c2n(Cc2ccc(Cl)cc2)c(=O)n1Cc1ccccc1	7.8%	nt	4.6%	2.6%	nt	nt
CCc1ccccc1NC1=NCC(=O)N1C1CCCC1	-27.5%	29.9µM*	-0.2%	0.0%	0.4%	3.0%
O=C(NCc1ccco1)c1ccccc1Br	?	26.7µM*	-2.2%	4.5%	0.2%	-0.9%
CCOc1cc(C(=O)NCCc2ccc(S(N)(=O)=O)cc2)cc(OCC)c1OCC	-22.9%	29.9µM*	-3.2%	1.4%	-1.6%	1.3%
CCCn1nnnc1NCc1c(Cl)cccc1Cl	10.9%	4.8%	0.4%	-1.2%	-0.5%	5.8%
Cc1ccc(S(=O)(=O)N2CCc3nc(COc4ccccc4)c4c(c3C2)CO[C@@H](C)C4)cc1	nt	nt	nt	7.4%[12.3 µM]	nt	nt
CCN(CC)S(=O)(=O)c1cccc(C(=O)N2CC(O)CC2C(=O)OC)c1 (stereo unspecified)	-11.4%	29.9µM*	-1.1%	4.7%	-1.2%	2.8%
COc1cc2c(cc1NC(=O)c1ccccc1-c1ccccc1C(=O)O)-c1ccccc1C2	nt	42.3µM*	nt	nt	nt	nt
NS(=O)(=O)c1ccc(NC(=S)NCCc2ccccc2)cc1	-19.4%	6.7µM*	0.3%	-6.0%	?	-1.5%
SMILES	VDR inhibitor	PLK1 PBD inh	Pin1 inh	TDP1 inh	Tb PFK inh	ASM inhibitor
CCc1sc(N(C(=O)Cc2ccccc2)c2ccccc2)nc1-c1ccccc1	26.0%	4.1%	-2.1%	0.0%	-4.8%	-2.3%
CCCCCCc1cc2cc(C(N)=O)c(=N)oc2cc1O	nt	nt	nt	2.0%	0.6%	nt
O=S(=O)(c1ccccc1)N1CCC[C@@]2(CCN(c3cccc(-c4ccccc4)c3)C2)C1	-29.6%	nt	nt	nt	nt	nt
O=C(Nc1ccccc1)N(O)c1ccc(Cl)cc1	28.2µM*	-7.4%	-5.5%	0.0%	-6.3%	-4.0%
COC(=O)c1ccc(Oc2ccc(C(C)(C)C)cc2)c([N+](=O)[O-])c1	23.2%	-0.8%	1.9%	4.3%	-3.9%	-2.2%
COc1ccc(OC)c(-c2cc(C3CCN(c4ncccc4[N+](=O)[O-])CC3)[nH]n2)c1	-4.3%	-0.4%	2.4%	-10.6%	3.5%	-19.3%
CN(C)S(=O)(=O)c1cccc(C(=O)NCC2(N3CCOCC3)CCCCC2)c1	?	4.3%	-2.7%	1.2%	8.4%	-0.2%
Cc1ccc(-n2nnnc2-c2ccccc2)cc1	-10.4%	-14.5%	-2.1%	6.1%	-0.4%	-4.8%
COc1ccc(C2Nc3ccccc3C(=O)N2Cc2ccccc2)cc1COc1ccc(NC(=O)c2ccccc2)cc1 (stereo unspecified)	nt	nt	11.6%	0.4%	nt	nt
CCOc1ccc(CNC(=O)c2cccn2-c2nnc(N3CCCCC3)s2)cc1OC	-6.0%	nt	-1.2%	2.6%	nt	nt
O=C(OCC(=O)N1CCCCCC1)c1ccc(Cl)c(S(=O)(=O)N2CCCC2)c1	?	10.6µM*	-3.6%	nt	-13.9%	8.4%
O=C(N/N=C/c1ccco1)c1ccc(NC(=O)c2ccc(Cl)cc2)cc1	4.8%	-24.6%	13.8%	?	-0.5%	-0.1%
COc1ccc(C)cc1S(=O)(=O)Nc1cccc(-c2ccc(N3CCCCCC3)nn2)c1	?	16.8µM*	15.5%	2.3%	-1.3%	-2.9%
CC(=O)c1cccc(N(C(=O)Cn2nnc3ccccc32)C(C(=O)NCc2ccccc2)c2ccc(F)cc2)c1 (stereo unspecified)	1.0%	nt	4.5%	4.9%	nt	nt
O=C(Nc1scc(-c2ccccc2)c1C(=O)O)c1ccccc1Cl	-8.3%	13.5%	-1.2%	nt	0.2%	8.1%

From PubChem BioAssay
